The list is not random: actives were taken first. Their share in the collection is about 3.8%.
p-CIP stab down = p/CIP-EGFP fusion destabilizers, primary screen, fluorescence, F442A cells; Q05BA5; 16 h; decrease of EGFP signal, % at 10 µM; actives 0.01% (n = 290,000); AID 1984, 2009;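 active = EGFP signal decrease of at least 30% at 10 µM or well 3 SD below plate mean, unless failing retest; inactive = the rest, including hits failing retest or dose response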
Target sequence (Q05BA5 1-1403): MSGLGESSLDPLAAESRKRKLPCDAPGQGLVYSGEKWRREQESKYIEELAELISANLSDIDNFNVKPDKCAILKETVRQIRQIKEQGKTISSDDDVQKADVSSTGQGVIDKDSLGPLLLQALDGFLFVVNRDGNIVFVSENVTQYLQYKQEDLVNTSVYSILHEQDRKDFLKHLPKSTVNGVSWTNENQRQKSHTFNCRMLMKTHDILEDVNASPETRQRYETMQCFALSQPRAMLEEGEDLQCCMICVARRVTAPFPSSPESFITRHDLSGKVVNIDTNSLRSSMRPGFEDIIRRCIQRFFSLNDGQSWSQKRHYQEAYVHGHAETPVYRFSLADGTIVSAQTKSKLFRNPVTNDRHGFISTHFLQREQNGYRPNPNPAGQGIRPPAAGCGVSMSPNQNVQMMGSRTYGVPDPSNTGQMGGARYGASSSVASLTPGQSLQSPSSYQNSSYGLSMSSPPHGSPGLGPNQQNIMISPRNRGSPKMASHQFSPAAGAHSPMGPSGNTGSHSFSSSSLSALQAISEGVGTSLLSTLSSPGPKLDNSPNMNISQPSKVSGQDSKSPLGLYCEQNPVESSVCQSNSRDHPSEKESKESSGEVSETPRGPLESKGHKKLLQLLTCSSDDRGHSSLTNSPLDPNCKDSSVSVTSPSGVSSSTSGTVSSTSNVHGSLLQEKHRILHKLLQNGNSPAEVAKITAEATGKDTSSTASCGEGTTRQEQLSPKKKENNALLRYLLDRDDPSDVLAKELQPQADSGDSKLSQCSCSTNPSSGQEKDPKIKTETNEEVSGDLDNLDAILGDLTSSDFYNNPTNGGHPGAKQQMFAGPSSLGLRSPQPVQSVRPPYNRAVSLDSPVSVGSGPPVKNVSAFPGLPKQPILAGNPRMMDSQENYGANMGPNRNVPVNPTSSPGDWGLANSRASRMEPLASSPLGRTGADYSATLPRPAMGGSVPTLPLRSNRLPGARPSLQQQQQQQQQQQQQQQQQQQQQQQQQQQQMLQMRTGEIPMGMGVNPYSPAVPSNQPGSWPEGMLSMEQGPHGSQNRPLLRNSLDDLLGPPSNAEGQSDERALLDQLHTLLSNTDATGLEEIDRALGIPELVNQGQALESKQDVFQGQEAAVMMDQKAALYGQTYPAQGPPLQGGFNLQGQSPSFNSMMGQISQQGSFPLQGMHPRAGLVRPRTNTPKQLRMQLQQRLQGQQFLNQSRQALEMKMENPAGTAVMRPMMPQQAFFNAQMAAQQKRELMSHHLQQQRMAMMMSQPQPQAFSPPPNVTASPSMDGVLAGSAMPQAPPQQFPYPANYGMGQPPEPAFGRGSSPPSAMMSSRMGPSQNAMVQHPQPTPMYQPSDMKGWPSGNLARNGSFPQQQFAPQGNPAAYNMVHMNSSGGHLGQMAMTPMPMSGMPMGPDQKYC
NALP1 yeast inh = NALP1 inflammasome inhibitors in reconstituted yeast, colorimetric, S. cerevisiae, triplicate retest; inhibition, % at 10 µM; actives 0.61% (n = 280,000); AID 2071, 2009; S. cerevisiae NALP1/ASC/caspase-1 growth, X-gal OD620, 72 h; in the data active = inhibition mostly above about 24%, no sharp cut-off; inactive = mostly below about 32%
HSP90 inh = HSP90 inhibitors, primary screen, cell lysate, luminescence | Heat shock protein HSP 90 (rabbit reticulocyte lysate; luciferase refolding) | inhibition, % at 5.6 µM | AID 1789, 2009 | Rabbit reticulocyte lysate, luciferase refolding luminescence, 3 h | actives 0.91% (n = 290,000);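 active = inhibition above the screen-wide mean plus 3 SD, computed separately per campaign, cut at about 16% in these data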;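 also: 0% = DMSO wells and 100% = 60 µM geldanamycin wells; inhibitors lower the luminescence because luciferase stays unfolded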
HSF-1 act = HSF-1 activators, primary screen, NIH3T3-HGL cells, MG132 stress, luminescence, single point. NIH3T3-HGL HSF-1 luciferase reporter, 8 h; 100% = twice DMSO control signal. activation, % at 9 µM. actives 1.7% (n = 300,000);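 active = mean replicate activation of at least 50% with a set share of replicates each reaching 50%; inconclusive = only one of those two conditions met; inactive = mean below 50% and too few replicates reaching it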;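 also: 0% = median of the neutral control wells and 100% = twice that signal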
HSF1 inhib = HSF1 inhibitors in luciferase reporter cells, primary screen, cell-based, NIH3T3, luminescence | activity change, negative = inhibition, % at 7.5 µM (by protocol) | NIH3T3-HGL HSE-luciferase, MG132-induced, luminescence 8 h; active compounds read low | AID 2098, 2009 | actives 0.77% (n = 300,000);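 active = more than half of replicate wells show activity change below -50%, luminescence cut by over half; inconclusive = some wells, but at most half, below -50%; inactive = no replicate well below -50%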;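 also: luciferase reports HSF-1 transcriptional activity via heat shock element; 0% = median of DMSO wells and -100% = zero luminescence signal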
Hsp70 activator = Hsp70 transcriptional activators, primary screen, cell-based, HeLa, Hsp70 promoter luciferase, luminescence, 10 µM | HeLa Hsp70 promoter luciferase reporter; scaled: vehicle 0, proteasome-inhibitor control 100% | activation, % at 10 µM | actives 0.04% (n = 200,000);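 active = activation above the mean across all tested compounds plus 3 SD, cutoff set per campaign, cut at about 5.5% in these data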;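 also: 100% = MG132 at 30 µM as the positive control and 0% = DMSO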
An asterisk follows results filed as active; ? = inconclusive; . = no result shown.

SMILES	p-CIP stab down	NALP1 yeast inh	HSP90 inh	HSF-1 act	HSF1 inhib	Hsp70 activator
Cc1ccc(C(=O)/C=C/c2ccc(-c3ccccc3[N+](=O)[O-])o2)cc1	2	36	-1	-1	2	0
COc1ccc(N=C2C(=Nc3ccc(OC)cc3)N(c3ccc(OC)cc3)C(=S)N2C(=O)c2ccc(OC)cc2)cc1	-31	11	0	65*	24	0
CC1CCc2c(nc3sc4c(c3c2N)CCCC4)C1 (configuration not stated)	-10	42*	-4	41	12	0
Cc1cc2oc(=O)cc(Cn3ncc(Cl)c(Cl)c3=O)c2cc1Cl	6	1	1	81*	55	0
CCC(=NCc1ccco1)c1c(C(F)(F)F)[nH]n(-c2nc3ccccc3s2)c1=O	10	42	2	-1	2	0
COC(=O)CS(=O)(=O)c1nnc([C@H](Cc2ccccc2)NC(=O)OC(C)(C)C)o1	-12	13	-1	?	35	0
O=C(COc1cc2oc(=O)c3c(c2cc1Cl)CCCC3)N1C[C@H]2C[C@@H](C1)c1cccc(=O)n1C2	-12	33	-1	19	7	.
COc1ccc2oc(C(=O)NC3CCCCC3)c(C)c2c1	9	1	-1	61*	37	.
Nc1ccc(C2=Nc3cccc4cccc(c34)N2)cc1	5	17	2	73*	31	0
CN(C)S(=O)(=O)c1ccc(C(=O)N2CCN(S(=O)(=O)c3cccs3)CC2)cc1	20	20	0	-1	-10	0
COc1ccc2cc3c(N)nn(C(=O)Cc4c[nH]c5ccccc45)c3nc2c1	6	.	-4	-65	-54*	.
O=C(CSc1ccc(Cl)cc1)N1CCN(c2c(Cl)cccc2[N+](=O)[O-])CC1	-14	12	3	70*	47	0
Cc1cc(C)c(NC(=O)CS(=O)CC(=O)Nc2ccc(F)cc2F)c(C)c1 (configuration not stated)	-13	.	-1	3	-2	.
C/C(=N/NC(=O)c1cccs1)c1ccco1	-9	27	6	56*	14	1
Fc1ccc(Nc2c(-c3ccco3)nc3ccccn23)cc1	0	10	-10	62*	32	0
O=C(CCN1CCc2ccccc2C(c2ccccc2)C1)c1ccc2c(c1)OCCO2 (configuration not stated)	6	70*	8	87*	57	0
O=C(Nc1ccc(F)cc1F)C1CCCN1S(=O)(=O)c1ccc(-c2ccc(=O)[nH]n2)s1 (configuration not stated)	-5	12	1	-12	-4	.
O=C(O)CC1Sc2ccccc2NC1=O (configuration not stated)	6	29	-2	-1	0	0
Oc1ccccc1Nc1ccccn1	5	-4	-5	-22	-6	.
COc1ccc(NC(=O)CSc2ncc(-c3ccc(F)cc3)n2Cc2ccco2)cc1	-16	3	5	17	5	0
Brc1ccc(/C=N/Nc2ncnc3c2cnn3Cc2ccccc2)cc1	-24	30*	-1	-5	-15	0
COc1cc(/C=C/C(=O)O)cc(S(=O)(=O)Nc2ccc3nc(C)sc3c2)c1OC	-8	.	17*	-17	-14	.
Cc1ccc(OCc2nc(-c3cccs3)no2)c([N+](=O)[O-])c1	-2	-3	7	104*	55	0
Cc1ccc(C)n1-c1sc2c(c1C#N)CCC(C)C2 (configuration not stated)	24	35*	4	20	2	0
Cc1ccc(NC(=O)c2ccccc2O)cc1	2	4	7	82*	41	0
COc1ccccc1N1CCN(C2CCCCC2NS(=O)(=O)c2ccccc2)CC1 (configuration not stated)	-5	8	6	-12	1	.
Clc1ccc(OCc2noc(-c3ccsc3)n2)c(Cl)c1	-11	24	0	48	26	.
